# Assay results published in PubChem BioAssay.
# The source made the active and inactive calls. Unless noted, the rule behind the calls is not given here.
# Columns and labels:
# [1] = tested on: Wnt5a (protein binding on small-molecule microarray); experiment: small molecules binding Wnt5a protein – biophysical, small-molecule microarray, 635/667 nm fluorescence, primary screen (AID 1142); conditions: 635 nm fluorescence, higher = more signal;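 note: fluorescence read at 667 nm with signal to noise per printed feature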
# [2] = ATP-based viability of Huh7 replicon cells – cell-based, CellTiter-Glo luminescence, basal, 48 h, cytotoxicity control for HCV replication inhibitor project, primary screen (AID 1143); conditions: higher = more signal, called active from +8 up or from −8 down;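 note: Huh7 hepatoma cells carrying a hepatitis C replication reporter with no stimulus; test concentration not given here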
# [3] = Pseudomonas biofilm growth suppression – PAO1 strain, BacTiter-Glo luminescence, LB-PBS, primary screen (AID 1144); conditions: P. aeruginosa PAO1 biofilm, 12 h, higher = more signal
# [4] = basal CRE-LacZ reporter activity in PC12 – cell-based, unstimulated, primary screen (AID 1145); conditions: no forskolin, luminescence, 4.5 h, higher = more signal, called active from +8 up or from −8 down
# [5] = forskolin-driven CRE-LacZ activity in PC12 – cell-based, CRE-LacZ reporter, forskolin-stimulated, primary screen (AID 1146); conditions: luminescence, 4.5 h, higher = more signal, called active from +8 up or from −8 down;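 note: PC12 cells with 6xCRE LacZ reporter stimulated by forskolin 10 µM; beta-galactosidase reporter signal reflecting CREB driven transcription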
# [6] = target: Streptavidin (Streptomyces avidinii) (UniProt P22629); experiment: compounds binding control protein streptavidin – biophysical, small-molecule microarray, 635/667 nm fluorescence, artefact control for SMM compound annotation, primary screen (AID 1147); conditions: higher = more signal;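 note: signal reflects streptavidin binding to arrayed compounds as a control protein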
# [7] = probe aInhba binding on compound microarray – biochemical, small-molecule microarray, 635/667 nm fluorescence, primary screen (AID 1148); conditions: higher = more signal;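 note: score merges 667nm spot fluorescence with signal-to-noise for antibody binding to printed compounds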
# Torsin-1A (Homo sapiens) [8] = target: Torsin-1A (Homo sapiens) (UniProt O14656); experiment: TOR1A wild-type binding on microarray – cell lysate, small-molecule microarray, lysate, 635/667 nm, primary screen (AID 1149); conditions: COS7 hTOR1A-WT lysate, 635 nm fluorescence, higher = more signal
# Torsin-1A (Homo sapiens) [9] = target: Torsin-1A (Homo sapiens) (UniProt O14656); experiment: torsin A mutant lysate binding on microarrays – cell lysate, small-molecule microarray, COS7 lysate, 635/667 nm fluorescence, primary screen (AID 1150); conditions: COS7 hTOR1A mutant lysate, 635 nm fluorescence, higher = more signal;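 note: score pools 667 nm emission and signal to noise measuring lysate protein binding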
# [10] = tested on: Sonic hedgehog protein (Shh); experiment: Sonic hedgehog microarray binding compounds – biochemical, small-molecule microarray, 635/667 nm fluorescence, primary screen (AID 1151); conditions: 635 nm fluorescence, higher = more signal;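 note: Shh protein binding to compounds spotted on small-molecule microarray slides; score combines spot fluorescence intensity with signal-to-noise across triplicate slides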
# [11] = optical density shifts of acrAB sulA E. coli – strain DRC41, OD650, 48 h, E. coli filamentation inducer project, primary screen (AID 1152); conditions: higher = more signal, called active from +8 up or from −8 down;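 note: E. coli MC1000 strain DRC41 lacking acrAB efflux pump and sulA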
# [12] = probe aLefty1 binding on compound microarray – biochemical, small-molecule microarray, 635/667 nm fluorescence, primary screen (AID 1153); conditions: higher = more signal;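 note: score merges spot fluorescence with signal-to-noise ratio from the scanned slide images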
# [13] = plasmodial surface anion channel blockers, osmotic lysis – cell-based, P. falciparum Indochina, OD700, 1 h, primary screen (AID 1154); conditions: P. falciparum Indochina infected RBC osmotic lysis, higher = more signal, called active from +8 up or from −8 down
# [14] = plasmodial surface anion channel blockers, osmotic lysis – cell-based, P. falciparum Indochina, OD700, 2 h, primary screen (AID 1155);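 note: lysis reports solute entry through the parasite surface anion channel PSAC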; conditions: P. falciparum Indochina infected erythrocytes, higher = more signal, called active from +8 up or from −8 down
# [15] = changes in parasitized red cell lysis, either direction – P. falciparum Indochina, OD700, 3 h, PSAC antagonist project, primary screen (AID 1156); conditions: P. falciparum-infected erythrocytes, osmotic lysis, higher = more signal, called active from +8 up or from −8 down
# [16] = plasmodial surface anion channel blockers, osmotic lysis – cell-based, P. falciparum Indochina, OD700, 18 h, primary screen (AID 1157); conditions: P. falciparum Indochina infected erythrocytes, osmotic lysis OD700, 18 h; higher = more signal, called active from +8 up or from −8 down
# [17] = S6 kinase pathway phospho-S6 level changes – cell-based, A549, cytoblot, luminescence, serum-stimulated, primary screen (AID 1158); conditions: 5 h, higher = more signal;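 note: serum-stimulated A549 lung adenocarcinoma cells; signal is phosphorylated S6 detected by cytoblot immunostaining with HRP secondary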
# [18] = target: NADPH oxidase 2 (Homo sapiens) (UniProt P04839); experiment: compounds shifting NOX2 Amplex Red fluorescence – cell-based, HEK293-NOX2, PMA-stimulated, NOX inhibitor project, primary screen (AID 1159); conditions: 45 min, higher = more signal, called active from +8 up or from −8 down; note: test concentration not given here
# [19] = target: NADPH oxidase 4 (Homo sapiens) (UniProt Q9NPH5); experiment: compounds shifting NOX4 Amplex Red fluorescence – cell-based, HEK293-NOX4, tetracycline-induced, NOX inhibitor project, primary screen (AID 1160); conditions: HEK293-NOX4, Amplex Red H2O2 fluorescence, 45 min; higher = more signal, called active from +8 up or from −8 down
# [20] = target: NADPH oxidase 5 (Homo sapiens) (UniProt Q96PH1); experiment: compounds shifting NOX5 Amplex Red fluorescence – cell-based, HEK293-NOX5, NOX inhibitor project, primary screen (AID 1161); conditions: HEK293-NOX5, ionomycin, 45 min, higher = more signal
# NADPH oxidase 5 (Homo sapiens), sequence (Q96PH1 whole entry, looked up): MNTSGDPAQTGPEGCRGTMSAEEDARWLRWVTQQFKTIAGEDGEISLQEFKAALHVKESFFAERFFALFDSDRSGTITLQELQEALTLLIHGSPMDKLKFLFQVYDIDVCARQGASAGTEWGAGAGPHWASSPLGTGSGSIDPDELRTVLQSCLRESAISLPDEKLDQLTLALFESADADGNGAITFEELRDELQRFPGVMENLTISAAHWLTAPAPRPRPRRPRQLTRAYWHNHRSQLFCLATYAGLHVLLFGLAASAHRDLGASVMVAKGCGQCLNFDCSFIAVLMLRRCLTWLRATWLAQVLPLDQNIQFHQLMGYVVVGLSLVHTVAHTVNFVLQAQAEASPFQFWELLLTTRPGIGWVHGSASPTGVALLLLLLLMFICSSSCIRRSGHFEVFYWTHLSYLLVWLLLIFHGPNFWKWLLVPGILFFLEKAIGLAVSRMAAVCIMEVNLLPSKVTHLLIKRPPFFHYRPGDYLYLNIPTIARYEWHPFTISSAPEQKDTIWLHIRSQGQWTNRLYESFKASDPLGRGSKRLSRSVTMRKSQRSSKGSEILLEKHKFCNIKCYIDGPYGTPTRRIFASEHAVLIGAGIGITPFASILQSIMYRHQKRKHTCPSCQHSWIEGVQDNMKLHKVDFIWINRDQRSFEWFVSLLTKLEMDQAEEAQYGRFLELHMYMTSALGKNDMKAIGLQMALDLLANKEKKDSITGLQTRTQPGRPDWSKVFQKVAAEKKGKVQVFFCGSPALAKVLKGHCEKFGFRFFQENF
# NADPH oxidase 4 (Homo sapiens), sequence (Q9NPH5 whole entry, looked up): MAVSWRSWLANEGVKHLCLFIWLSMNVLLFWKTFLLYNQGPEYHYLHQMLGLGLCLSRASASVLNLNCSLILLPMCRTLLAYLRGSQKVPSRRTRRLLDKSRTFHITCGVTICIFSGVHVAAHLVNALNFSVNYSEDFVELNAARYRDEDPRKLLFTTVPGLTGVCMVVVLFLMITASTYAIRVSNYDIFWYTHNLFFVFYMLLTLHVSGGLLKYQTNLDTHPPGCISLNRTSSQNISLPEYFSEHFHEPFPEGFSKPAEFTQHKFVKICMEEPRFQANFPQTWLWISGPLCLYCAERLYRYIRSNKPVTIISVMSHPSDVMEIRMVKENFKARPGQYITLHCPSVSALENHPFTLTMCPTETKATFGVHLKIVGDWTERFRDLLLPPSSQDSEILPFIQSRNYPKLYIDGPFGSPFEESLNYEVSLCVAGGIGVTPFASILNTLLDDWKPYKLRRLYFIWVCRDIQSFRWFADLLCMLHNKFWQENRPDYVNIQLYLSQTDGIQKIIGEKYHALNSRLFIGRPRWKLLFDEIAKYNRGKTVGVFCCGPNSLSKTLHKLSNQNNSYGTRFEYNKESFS
# Streptavidin (Streptomyces avidinii), sequence (P22629 whole entry, looked up): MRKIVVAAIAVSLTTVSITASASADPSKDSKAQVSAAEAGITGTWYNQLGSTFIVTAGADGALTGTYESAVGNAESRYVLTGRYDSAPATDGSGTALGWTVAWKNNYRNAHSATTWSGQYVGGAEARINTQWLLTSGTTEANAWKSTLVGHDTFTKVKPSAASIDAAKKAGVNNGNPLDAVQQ
# NADPH oxidase 2 (Homo sapiens), sequence (P04839 whole entry, looked up): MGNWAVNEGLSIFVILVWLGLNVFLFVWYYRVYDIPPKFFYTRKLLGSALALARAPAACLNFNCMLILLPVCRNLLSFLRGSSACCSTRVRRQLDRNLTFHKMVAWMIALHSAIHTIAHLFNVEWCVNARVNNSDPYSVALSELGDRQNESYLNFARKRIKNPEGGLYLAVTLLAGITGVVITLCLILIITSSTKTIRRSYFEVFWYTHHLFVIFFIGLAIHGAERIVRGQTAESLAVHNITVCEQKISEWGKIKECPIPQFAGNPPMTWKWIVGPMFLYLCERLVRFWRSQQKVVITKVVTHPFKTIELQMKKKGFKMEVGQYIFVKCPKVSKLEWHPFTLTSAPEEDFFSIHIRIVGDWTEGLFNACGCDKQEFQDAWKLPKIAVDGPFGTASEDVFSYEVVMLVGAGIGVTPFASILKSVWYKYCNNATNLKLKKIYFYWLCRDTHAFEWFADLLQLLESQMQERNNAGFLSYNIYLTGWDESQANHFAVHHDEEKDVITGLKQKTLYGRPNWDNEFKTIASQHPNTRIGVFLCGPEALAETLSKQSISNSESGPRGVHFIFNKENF
# Torsin-1A (Homo sapiens), sequence (O14656 whole entry, looked up): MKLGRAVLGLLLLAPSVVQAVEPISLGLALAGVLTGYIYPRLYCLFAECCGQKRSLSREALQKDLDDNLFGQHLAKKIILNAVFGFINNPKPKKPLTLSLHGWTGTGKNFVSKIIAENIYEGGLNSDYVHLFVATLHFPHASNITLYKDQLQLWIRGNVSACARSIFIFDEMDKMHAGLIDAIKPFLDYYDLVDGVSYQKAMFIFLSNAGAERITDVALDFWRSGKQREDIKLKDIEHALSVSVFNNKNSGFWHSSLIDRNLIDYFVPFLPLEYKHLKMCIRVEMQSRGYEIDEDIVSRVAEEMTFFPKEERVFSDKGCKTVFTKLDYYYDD
SMILES,composite z-score [1],z-score [2],z-score [3],z-score [4],z-score [5],composite z-score [6],composite z-score [7],composite z-score (Torsin-1A (Homo sapiens) [8]),composite z-score (Torsin-1A (Homo sapiens) [9]),composite z-score [10],z-score [11],composite z-score [12],z-score [13],z-score [14],z-score [15],z-score [16],z-score [17],z-score [18],z-score [19],z-score [20]
O=C1O[C@@H](c2ccccc2)[C@@H](c2ccccc2)N2[C@@H](c3ccccc3OCCO)[C@]3(C(=O)Nc4ccccc43)[C@@H](C(=O)Nc3nc4ccccc4s3)[C@H]12,0.371,-5.91 (inactive),-0.311 (inactive),0.568 (inactive),3.07 (inactive),1.9,0.286,0.469,0.972,2.03,0.533 (inactive),1.14,2.02 (inactive),1.59 (inactive),0.0197 (inactive),-1.52 (inactive),1.53,0.188 (inactive),-0.547 (inactive),-1.6
CC1(C)C2C=C(C(O)C3C=CC4C(=O)NC(=O)C4N3Nc3ccc(Cl)cc3Cl)C[C@@H]1C2 (stereo not given in full),0.696,-2.39 (inactive),-0.418 (inactive),1.19 (inactive),-0.0073 (inactive),0.961,0.0236,-0.0995,1.09,-0.193,-4.41 (inactive),0.265,3.33 (inactive),0.916 (inactive),-2.43 (inactive),1.19 (inactive),-1.38,-0.197 (inactive),-5.57 (inactive),-3.46
CCOC(=O)C[C@H]1[C@H](OC(=O)c2ccc(C(=O)c3ccccc3)cc2)[C@@H](NC(=O)CC(C)C)c2cc(OCCCO)ccc2N1C(=O)c1ccc2ccccc2n1,0.188,-0.772 (inactive),-1.04 (inactive),0.469 (inactive),-0.23 (inactive),1.22,-0.003,0.396,0.15,1.27,1.66 (inactive),-0.0518,3.64 (inactive),0.582 (inactive),0.0206 (inactive),-0.135 (inactive),0.276,-1.46 (inactive),0.892 (inactive),0.97
Cc1ccc(S[C@]2(C(=O)NCCCN(C)C)CC(=O)N(Cc3cc(C(F)(F)F)cc(C(F)(F)F)c3)[C@@H]2c2ccc(CO)cc2I)cc1,-0.116,-1.21 (inactive),0.463 (inactive),-0.994 (inactive),1.23 (inactive),-0.0724,0.172,-0.314,-0.88,-0.503,0.272 (inactive),1.37,3.48 (inactive),1.12 (inactive),-1.36 (inactive),0.303 (inactive),-0.232,1.28 (inactive),-1.25 (inactive),2.43
C=C(/C(=C/C[C@H](OC(C)=O)c1ccccc1OCCO)c1cnc2ccccc2c1)C(C)C,0.025,-1.61 (inactive),0.445 (inactive),4.98 (inactive),1.49 (inactive),0.533,0.0543,0.316,0.0233,1.09,-0.564 (inactive),-0.0654,9.77 (active),1.55 (inactive),1.29 (inactive),0.724 (inactive),0.193,-0.353 (inactive),-0.402 (inactive),-1.08
Cc1ccc(N2C(=O)c3ccccc3[C@@H](C(=O)NC3CC3)[C@@H]2c2ccc(CO)cc2)nc1,-0.645,0.256 (inactive),-0.754 (inactive),-0.062 (inactive),0.986 (inactive),-1.76,-0.282,1.23,0.969,-0.958,-0.0739 (inactive),-0.138,1.92 (inactive),-0.325 (inactive),0.62 (inactive),-0.0389 (inactive),-0.179,0.355 (inactive),-0.647 (inactive),-1.51
COC(=O)[C@@]1(Cc2ccc(OC)cc2)[C@H]2c3cc(C(=O)N4CCCC4)n(Cc4ccc(C)c(F)c4F)c3C[C@H]2CN1C(=O)c1ccccc1,0.634,-2.92 (inactive),0.605 (inactive),-1.15 (inactive),-0.572 (inactive),1.81,0.289,-0.429,0.839,-0.746,-0.548 (inactive),0.378,3.76 (inactive),0.233 (inactive),0.894 (inactive),1.08 (inactive),0.105,0.705 (inactive),1.23 (inactive),-3.41
COc1ccc(C#Cc2ccc3c(c2)[C@]2(C(=O)N3)[C@H](C(=O)NC[C@H](O)c3ccccc3)[C@H]3C(=O)O[C@H](c4ccccc4)[C@H](c4ccccc4)N3[C@@H]2c2ccc(O)cc2)cc1,0.288,-2.62 (inactive),-1.1 (inactive),-0.141 (inactive),-0.301 (inactive),0.539,-0.128,0.179,0.587,1.24,0.078 (inactive),-0.0984,-0.476 (inactive),0.657 (inactive),-1.03 (inactive),0.909 (inactive),-0.434,1.25 (inactive),0.118 (inactive),-0.339
